Data: article PMC7862700, “An all-to-all approach to the identification of sequence-specific readers for epigenetic DNA modifications on cytosine”

Columns and labels:
Test in all cases: DAPPL (digital affinity profiling via proximity ligation, sequencing); 10 mM Tris-HCl pH 7.5, 50 mM NaCl, 1 mM DTT, 4% glycerol, room temperature, 30 min; GST-TFs on glutathione beads, 16-mer random dsDNA library, 0.1% formaldehyde crosslink after washing; high values mean tight binding
FEV = biological target: T1, FEV (Homo sapiens, UniProt Q99581 1-238); details: protein: recombinant; tags: N-terminal GST; dsDNA, one strand shown
T1 sequence: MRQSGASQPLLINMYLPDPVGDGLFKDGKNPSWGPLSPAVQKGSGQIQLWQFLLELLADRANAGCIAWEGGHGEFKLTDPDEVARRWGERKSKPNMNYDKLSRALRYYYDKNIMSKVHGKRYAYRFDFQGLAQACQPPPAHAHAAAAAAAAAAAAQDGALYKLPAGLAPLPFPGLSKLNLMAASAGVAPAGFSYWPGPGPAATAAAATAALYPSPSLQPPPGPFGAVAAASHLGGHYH
Outline: (§1)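 Pools of DNA-barcoded human transcription factors, expressed in yeast as GST fusions on glutathione beads and combined with a tag-only sample, were incubated with 200 nmole of a 16-mer random double-stranded DNA library. Incubation took 30 min at room temperature in Tris/NaCl/DTT/glycerol buffer and was followed by washing, 0.1% formaldehyde crosslinking, proximity ligation (BsaI/T4 ligase, 1 h, 37 °C), PCR amplification and sequencing on an Illumina NextSeq500. Binding signal is the ratio of a hexamer's read frequency for a factor to its frequency for the tag-only sample.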

ETV5 = ETV5 (Homo sapiens, UniProt P41161 1-510); details: protein: recombinant; tags: N-terminal GST; dsDNA, one strand shown
ETV5, sequence (P41161 whole entry): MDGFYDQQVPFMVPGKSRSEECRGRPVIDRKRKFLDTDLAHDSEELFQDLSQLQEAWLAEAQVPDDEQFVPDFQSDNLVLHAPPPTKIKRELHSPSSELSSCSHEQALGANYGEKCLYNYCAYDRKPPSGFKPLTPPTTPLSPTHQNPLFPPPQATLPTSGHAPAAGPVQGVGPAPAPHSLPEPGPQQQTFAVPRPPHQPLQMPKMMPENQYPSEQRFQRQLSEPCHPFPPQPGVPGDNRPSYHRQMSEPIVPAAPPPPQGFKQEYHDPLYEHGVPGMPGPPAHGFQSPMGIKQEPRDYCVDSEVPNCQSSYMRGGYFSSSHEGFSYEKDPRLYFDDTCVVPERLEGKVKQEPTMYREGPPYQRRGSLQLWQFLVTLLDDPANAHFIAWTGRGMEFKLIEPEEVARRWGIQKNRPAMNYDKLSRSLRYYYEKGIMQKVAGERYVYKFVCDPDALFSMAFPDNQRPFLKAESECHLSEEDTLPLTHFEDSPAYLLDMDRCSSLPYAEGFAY
Outline: as §1

HSF1 = HSF1 (Homo sapiens, UniProt Q00613 1-529); details: protein: recombinant; tags: N-terminal GST; chain copies: 3; dsDNA, one strand shown
HSF1, sequence (Q00613 whole entry): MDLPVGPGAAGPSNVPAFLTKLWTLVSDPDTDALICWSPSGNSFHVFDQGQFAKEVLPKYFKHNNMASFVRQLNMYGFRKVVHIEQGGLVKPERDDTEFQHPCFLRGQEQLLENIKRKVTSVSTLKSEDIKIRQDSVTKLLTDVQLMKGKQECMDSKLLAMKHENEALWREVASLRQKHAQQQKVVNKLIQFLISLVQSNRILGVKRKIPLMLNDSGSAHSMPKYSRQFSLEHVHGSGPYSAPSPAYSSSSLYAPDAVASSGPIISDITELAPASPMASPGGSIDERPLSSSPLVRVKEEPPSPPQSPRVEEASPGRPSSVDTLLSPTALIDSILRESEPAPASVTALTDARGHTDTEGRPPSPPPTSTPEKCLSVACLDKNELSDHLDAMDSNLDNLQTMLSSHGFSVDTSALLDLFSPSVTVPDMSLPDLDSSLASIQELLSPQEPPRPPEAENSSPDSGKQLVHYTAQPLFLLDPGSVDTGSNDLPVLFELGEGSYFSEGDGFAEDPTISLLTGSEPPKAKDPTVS
Outline: as §1

SPIC = biological target: T2, SPIC (Homo sapiens, UniProt Q8N5J4 1-248); details: protein: recombinant; tags: N-terminal GST; dsDNA, one strand shown
T2 sequence: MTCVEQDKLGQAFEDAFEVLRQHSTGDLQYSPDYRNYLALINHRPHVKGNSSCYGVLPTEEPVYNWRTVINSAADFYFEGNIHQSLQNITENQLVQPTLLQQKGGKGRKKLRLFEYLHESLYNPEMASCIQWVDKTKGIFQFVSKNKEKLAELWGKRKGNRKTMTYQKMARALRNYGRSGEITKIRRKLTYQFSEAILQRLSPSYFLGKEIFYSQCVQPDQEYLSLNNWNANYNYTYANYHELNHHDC
Outline: as §1

ELF4 = ELF4 (Homo sapiens, UniProt Q99607 1-663); details: protein: recombinant; tags: N-terminal GST; dsDNA, one strand shown
ELF4, sequence (Q99607 whole entry): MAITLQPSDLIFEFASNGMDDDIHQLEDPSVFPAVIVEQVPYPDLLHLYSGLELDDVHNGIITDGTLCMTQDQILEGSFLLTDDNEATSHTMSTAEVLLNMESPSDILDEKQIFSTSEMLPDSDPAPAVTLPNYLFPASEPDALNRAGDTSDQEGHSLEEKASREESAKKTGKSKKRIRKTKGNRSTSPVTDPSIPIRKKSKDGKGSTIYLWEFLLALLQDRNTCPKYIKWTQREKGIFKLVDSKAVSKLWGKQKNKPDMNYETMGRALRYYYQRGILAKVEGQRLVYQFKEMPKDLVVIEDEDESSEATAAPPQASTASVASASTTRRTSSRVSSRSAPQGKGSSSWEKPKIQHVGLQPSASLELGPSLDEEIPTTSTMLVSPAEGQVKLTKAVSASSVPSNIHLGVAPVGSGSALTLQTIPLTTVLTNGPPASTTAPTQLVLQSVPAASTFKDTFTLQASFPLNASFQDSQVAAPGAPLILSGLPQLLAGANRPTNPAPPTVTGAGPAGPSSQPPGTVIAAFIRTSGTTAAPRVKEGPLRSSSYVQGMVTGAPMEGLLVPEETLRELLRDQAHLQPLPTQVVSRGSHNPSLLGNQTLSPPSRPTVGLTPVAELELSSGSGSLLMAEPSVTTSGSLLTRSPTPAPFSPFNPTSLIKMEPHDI
Outline: as §1

ELK4 = biological target: T3, ELK4 (Homo sapiens, UniProt P28324-2 1-405); details: protein: recombinant; tags: N-terminal GST; dsDNA, one strand shown
T3 sequence: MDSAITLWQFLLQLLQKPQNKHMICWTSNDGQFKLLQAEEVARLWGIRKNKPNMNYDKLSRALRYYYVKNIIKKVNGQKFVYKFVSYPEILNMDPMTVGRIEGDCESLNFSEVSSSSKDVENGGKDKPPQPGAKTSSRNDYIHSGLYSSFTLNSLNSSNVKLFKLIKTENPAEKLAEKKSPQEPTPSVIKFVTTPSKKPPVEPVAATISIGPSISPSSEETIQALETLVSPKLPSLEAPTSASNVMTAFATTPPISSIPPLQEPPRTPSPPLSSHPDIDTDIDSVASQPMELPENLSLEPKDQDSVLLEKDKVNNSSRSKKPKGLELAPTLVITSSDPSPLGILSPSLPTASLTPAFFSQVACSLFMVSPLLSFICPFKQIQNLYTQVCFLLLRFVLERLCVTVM
Outline: as §1

ETV2 = biological target: T4, ETV2 (Homo sapiens, UniProt O00321 1-342); details: protein: recombinant; tags: N-terminal GST; dsDNA, one strand shown
T4 sequence: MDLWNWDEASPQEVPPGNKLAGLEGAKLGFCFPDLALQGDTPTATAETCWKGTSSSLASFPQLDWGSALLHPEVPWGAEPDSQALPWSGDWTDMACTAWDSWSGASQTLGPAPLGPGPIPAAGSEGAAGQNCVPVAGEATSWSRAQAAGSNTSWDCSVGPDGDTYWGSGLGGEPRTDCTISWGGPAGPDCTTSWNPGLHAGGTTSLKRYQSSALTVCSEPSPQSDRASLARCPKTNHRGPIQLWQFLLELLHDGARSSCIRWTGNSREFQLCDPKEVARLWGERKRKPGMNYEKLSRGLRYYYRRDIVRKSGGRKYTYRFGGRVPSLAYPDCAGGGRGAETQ
Outline: as §1

ELF3 = biological target: T5, ELF3 (Homo sapiens, UniProt P78545 1-371); details: protein: recombinant; tags: N-terminal GST; dsDNA, one strand shown
T5 sequence: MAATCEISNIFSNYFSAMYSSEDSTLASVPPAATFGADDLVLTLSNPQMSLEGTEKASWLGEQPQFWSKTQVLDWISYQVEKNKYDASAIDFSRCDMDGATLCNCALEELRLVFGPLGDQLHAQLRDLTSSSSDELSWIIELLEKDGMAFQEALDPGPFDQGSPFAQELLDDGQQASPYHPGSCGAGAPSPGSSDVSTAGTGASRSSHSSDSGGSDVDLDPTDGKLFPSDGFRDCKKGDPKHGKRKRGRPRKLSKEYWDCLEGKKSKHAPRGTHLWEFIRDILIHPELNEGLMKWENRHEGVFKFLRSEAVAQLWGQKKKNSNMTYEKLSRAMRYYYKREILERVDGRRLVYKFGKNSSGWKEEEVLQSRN
Outline: as §1

CRX = CRX (Homo sapiens, UniProt O43186 1-299); details: protein: recombinant; tags: N-terminal GST; dsDNA, one strand shown
CRX, sequence (O43186 whole entry): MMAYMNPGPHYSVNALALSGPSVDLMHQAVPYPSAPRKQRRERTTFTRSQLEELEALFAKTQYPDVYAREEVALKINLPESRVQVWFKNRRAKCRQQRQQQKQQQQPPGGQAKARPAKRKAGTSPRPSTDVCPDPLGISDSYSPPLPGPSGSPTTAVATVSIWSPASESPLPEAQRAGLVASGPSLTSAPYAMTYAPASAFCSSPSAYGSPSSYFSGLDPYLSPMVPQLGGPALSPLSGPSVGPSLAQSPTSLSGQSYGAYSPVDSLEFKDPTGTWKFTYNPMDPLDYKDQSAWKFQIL
Outline: as §1

ETV1 = ETV1 (Homo sapiens, UniProt P50549 1-477); details: protein: recombinant; tags: N-terminal GST; dsDNA, one strand shown
ETV1, sequence (P50549 whole entry): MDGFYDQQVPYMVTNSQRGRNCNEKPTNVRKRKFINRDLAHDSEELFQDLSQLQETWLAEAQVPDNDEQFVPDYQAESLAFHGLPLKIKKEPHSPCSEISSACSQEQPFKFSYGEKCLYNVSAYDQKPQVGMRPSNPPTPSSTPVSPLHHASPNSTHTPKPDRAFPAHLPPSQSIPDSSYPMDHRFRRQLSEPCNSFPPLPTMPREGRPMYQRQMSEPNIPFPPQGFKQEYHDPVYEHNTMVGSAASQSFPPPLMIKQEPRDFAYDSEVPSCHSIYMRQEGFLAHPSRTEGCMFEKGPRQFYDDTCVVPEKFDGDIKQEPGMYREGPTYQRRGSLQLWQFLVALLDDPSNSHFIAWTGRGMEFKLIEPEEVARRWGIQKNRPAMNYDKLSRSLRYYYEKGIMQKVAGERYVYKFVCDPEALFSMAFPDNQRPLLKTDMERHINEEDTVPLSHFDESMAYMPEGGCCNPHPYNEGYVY
Outline: as §1

Sequence	binding signal (FEV)	binding signal (ETV5)	binding signal (HSF1)	binding signal (SPIC)	binding signal (ELF4)	binding signal (ELK4)	binding signal (ETV2)	binding signal (ELF3)	binding signal (CRX)	binding signal (ETV1)
CTGATA	1.14 fold enrichment (6-mer frequency, TF over GST control)	1.18 fold enrichment (6-mer frequency, TF over GST control)	1.18 fold enrichment (6-mer frequency, TF over GST control)	1.11 fold enrichment (6-mer frequency, TF over GST control)	1.19 fold enrichment (6-mer frequency, TF over GST control)	1.35 fold enrichment (6-mer frequency, TF over GST control)	1.15 fold enrichment (6-mer frequency, TF over GST control)	1.13 fold enrichment (6-mer frequency, TF over GST control)	1.26 fold enrichment (6-mer frequency, TF over GST control)	1.13 fold enrichment (6-mer frequency, TF over GST control)
ACATGC	1.3 fold enrichment (6-mer frequency, TF over GST control)	1.25 fold enrichment (6-mer frequency, TF over GST control)	1.1 fold enrichment (6-mer frequency, TF over GST control)	1.27 fold enrichment (6-mer frequency, TF over GST control)	1.26 fold enrichment (6-mer frequency, TF over GST control)	1.2 fold enrichment (6-mer frequency, TF over GST control)	1.44 fold enrichment (6-mer frequency, TF over GST control)	1.28 fold enrichment (6-mer frequency, TF over GST control)	1.03 fold enrichment (6-mer frequency, TF over GST control)	1.3 fold enrichment (6-mer frequency, TF over GST control)
CCCTTA	1.24 fold enrichment (6-mer frequency, TF over GST control)	1.28 fold enrichment (6-mer frequency, TF over GST control)	1.28 fold enrichment (6-mer frequency, TF over GST control)	1.31 fold enrichment (6-mer frequency, TF over GST control)	1.39 fold enrichment (6-mer frequency, TF over GST control)	1.21 fold enrichment (6-mer frequency, TF over GST control)	1.41 fold enrichment (6-mer frequency, TF over GST control)	1.29 fold enrichment (6-mer frequency, TF over GST control)	1.59 fold enrichment (6-mer frequency, TF over GST control)	1.21 fold enrichment (6-mer frequency, TF over GST control)
ATTCTG	1.23 fold enrichment (6-mer frequency, TF over GST control)	1.29 fold enrichment (6-mer frequency, TF over GST control)	2.18 fold enrichment (6-mer frequency, TF over GST control)	1.11 fold enrichment (6-mer frequency, TF over GST control)	1.37 fold enrichment (6-mer frequency, TF over GST control)	1.38 fold enrichment (6-mer frequency, TF over GST control)	1.43 fold enrichment (6-mer frequency, TF over GST control)	1.08 fold enrichment (6-mer frequency, TF over GST control)	1.5 fold enrichment (6-mer frequency, TF over GST control)	1.45 fold enrichment (6-mer frequency, TF over GST control)
TAAATT	1.25 fold enrichment (6-mer frequency, TF over GST control)	1.26 fold enrichment (6-mer frequency, TF over GST control)	1.51 fold enrichment (6-mer frequency, TF over GST control)	1.25 fold enrichment (6-mer frequency, TF over GST control)	1.17 fold enrichment (6-mer frequency, TF over GST control)	1.31 fold enrichment (6-mer frequency, TF over GST control)	1.34 fold enrichment (6-mer frequency, TF over GST control)	1.32 fold enrichment (6-mer frequency, TF over GST control)	1.76 fold enrichment (6-mer frequency, TF over GST control)	1.17 fold enrichment (6-mer frequency, TF over GST control)
TGACTT	1.59 fold enrichment (6-mer frequency, TF over GST control)	1.52 fold enrichment (6-mer frequency, TF over GST control)	1.15 fold enrichment (6-mer frequency, TF over GST control)	1.37 fold enrichment (6-mer frequency, TF over GST control)	1.45 fold enrichment (6-mer frequency, TF over GST control)	1.4 fold enrichment (6-mer frequency, TF over GST control)	1.44 fold enrichment (6-mer frequency, TF over GST control)	1.55 fold enrichment (6-mer frequency, TF over GST control)	1.29 fold enrichment (6-mer frequency, TF over GST control)	1.47 fold enrichment (6-mer frequency, TF over GST control)
ATCCAT	1.24 fold enrichment (6-mer frequency, TF over GST control)	1.17 fold enrichment (6-mer frequency, TF over GST control)	1.23 fold enrichment (6-mer frequency, TF over GST control)	1.16 fold enrichment (6-mer frequency, TF over GST control)	1.13 fold enrichment (6-mer frequency, TF over GST control)	1.14 fold enrichment (6-mer frequency, TF over GST control)	1.19 fold enrichment (6-mer frequency, TF over GST control)	1.32 fold enrichment (6-mer frequency, TF over GST control)	1.55 fold enrichment (6-mer frequency, TF over GST control)	1.14 fold enrichment (6-mer frequency, TF over GST control)
